CYP2C19 inhib: blockers of cytochrome P450 2C19 activity – biochemical, luminescence, ADME assay, primary screen. P33261. CYP2C19 Supersomes, luciferin-H EGE luminescence, 30 min. inhibition, % at 5 µM. 96,000 tested, 21% active;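 active = CYP2C19 inhibition above a set limit at 5 µM in the primary screen, cut at about 50% in these data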;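 note: plate controls were negative control wells for no effect and 2.5 mM tranylcypromine positive control for full effect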
CYP2C9 activ: human CYP2C9 activators, primary screen, biochemical, luminescence. activation factor at 5 µM. AID 1024, 2008. 96,000 tested, 1.4% active. recombinant CYP2C9, luciferin-H conversion; hits give high values; factor 1 = untreated enzyme, 0 = blocked. Cytochrome P450 2C9 (Homo sapiens), P11712;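 active = activation factor of 2 or more for CYP2C9 at a 5 µM dose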;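 note: 0 = sulfaphenazole-blocked wells and 1 = vehicle-only wells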
Target sequence (P11712 whole entry, looked up): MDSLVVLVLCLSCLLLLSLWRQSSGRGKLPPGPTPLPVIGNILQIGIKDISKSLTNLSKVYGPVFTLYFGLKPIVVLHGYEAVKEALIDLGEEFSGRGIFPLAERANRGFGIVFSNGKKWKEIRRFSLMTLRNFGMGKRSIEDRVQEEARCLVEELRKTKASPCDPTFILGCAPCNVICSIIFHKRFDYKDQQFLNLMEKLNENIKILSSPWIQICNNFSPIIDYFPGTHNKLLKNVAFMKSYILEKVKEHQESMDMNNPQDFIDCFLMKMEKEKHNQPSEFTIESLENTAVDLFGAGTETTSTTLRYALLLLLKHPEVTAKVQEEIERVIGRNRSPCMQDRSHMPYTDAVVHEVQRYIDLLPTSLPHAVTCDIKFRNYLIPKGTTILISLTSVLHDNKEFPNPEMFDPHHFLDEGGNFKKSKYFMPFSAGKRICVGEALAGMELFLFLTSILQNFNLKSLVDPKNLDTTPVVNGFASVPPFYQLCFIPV
CYP2C9 inhib: blockers of cytochrome P450 2C9 activity – biochemical, luminescence, ADME assay, primary screen; inhibition, % at 5 µM; CYP2C9 Supersomes, luciferin-H conversion; 96,000 tested, 20% active; P11712;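 active = blocking of liver enzyme CYP2C9 beyond about 50% at 5 µM, limit read from the data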
PLAP act: PLAP enzyme activators, biochemical, luminescence, HTS; Alkaline phosphatase, placental type (Homo sapiens), P05187; purified PLAP enzyme, luminescent substrate read-out; hits give high values; activation fold at 20 µM; 96,000 tested, 1.2% active; AID 696, 2007; in the data active = activation fold above about 2
CYP2C19 activ: human CYP2C19 activators, primary screen, biochemical, luminescence. recombinant CYP2C19, luciferin-H EGE luminescence; hits give high values; 0 = fully inhibited enzyme, 1 = untreated enzyme. activation factor at 5 µM. 96,000 tested, under 10 active;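 active = activation factor of at least 2 at 5 µM in the primary screen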;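 note: 0 = wells with 2.5 mM tranylcypromine and 1 = vehicle-only wells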
An asterisk follows results filed as active. An excerpt weighted towards active compounds, which were near 31% of everything screened.

SMILES	CYP2C19 inhib	CYP2C9 activ	CYP2C9 inhib	PLAP act	CYP2C19 activ
CCCCNC(=O)C1CCCN1C(=O)Nc1cccc(OC)c1 (stereo not given)	-7.0	1.1	-8.4	1.1	1.1
CC(c1nnnn1C(C)(C)C)N(Cc1cccnc1)Cc1ccccc1Cl (stereo not given)	98.9*	0.4	57.3*	1.6	0
CCOCCSc1nnc2nc(C)cc(C)n12	-5.9	1.2	-15.9	0.9	1.1
NCC(O)COCCC12CC3CC(CC(C3)C1)C2 (stereo not given)	87.9*	0.7	25.2	1.2	0.1
OC(c1ccc2c(c1)OCO2)c1nccc2ccccc12 (stereo not given)	95.4*	1.7	-74.0	1.6	0
Cc1ccccc1Nc1c([N+](=O)[O-])ccc2c1=NC1(CCCCC1)N=2	15.9	0.9	11.6	1	0.8
COc1ccc(Sc2nc3ccccc3n3c(C(F)(F)F)nnc23)cc1	7.9	1.1	-14.8	1	0.9
O=C(Nc1cc(Cl)cc(Cl)c1)C1CCC(=O)N1Cc1ccccc1Cl (stereo not given)	96.1*	0.1	90.9*	0.9	0
CCCNC(=O)C(CC)NS(=O)(=O)c1ccc(OC)cc1 (stereo not given)	1.1	0.8	16.3	0.9	1
O=C(COc1ccccc1)c1cn(CC(=O)N2CCOCC2)c2ccccc12	33.8	0.3	70.7*	1.4	0.7
CCn1cc(C(=O)NCc2ccccn2)c(=O)c2cc(S(=O)(=O)N3CCCCC3)ccc21	9.9	0.5	48.2	1.6	0.9
CCN(CC)S(=O)(=O)c1cccc(C(=O)N[C@H](C(=O)OCC(=O)Nc2ccccc2)C(C)C)c1	93.1*	0	98.8*	1.6	0.1
O=C(NCCN1CCN(c2cccc(Cl)c2)CC1)C1CCCN(S(=O)(=O)c2cnc[nH]2)C1 (stereo not given)	-0.4	0.7	27.0	1.7	1
Cc1nccn1CC(=O)O	10.8	1	-1.3	0.9	0.9
COC(=O)c1cc(Br)c(=O)n(Cc2ccco2)c1	23.3	0.8	24.7	1.1	0.8
COc1ccc(S(=O)(=O)N2CCOCC2)cc1C(C)C	6.1	1.2	-20.7	1	0.9
CCOc1ccccc1C(=O)NC1CC2CCCC(C1)N2C1CC1 (stereo not given)	22.0	0.3	69.0*	1.4	0.8
O=C(Nc1ccccc1C(=O)N1CCCC1)c1cccc(S(=O)(=O)N2CCCCCC2)c1	54.2*	0.2	80.2*	1.6	0.5
FC(F)(F)c1nnc(-c2ccccc2)nc1Oc1ccc(Cl)cc1Cl	60.9*	0.7	33.4	0.9	0.4
CCN(CC)c1ccc(NC(=O)C(C)C)cc1	1.8	0.9	8.9	0.8	1
O=C(Nc1cccc2nsnc12)c1ccc(-c2ccc(Br)cc2)o1	-8.0	1	-1.7	0.9	1.1
CCN(Cc1ccccc1)C(c1cccc(C#N)c1)c1nnnn1C(C)(C)C (stereo not given)	72.4*	0.1	91.0*	1.5	0.3
CC(C)NC(=O)C(=O)NC1CCCCCC1	12.9	1.1	-6.2	0.8	0.9
CCn1c2ccc(/C(C)=N\O)cc2c2cc(/C(C)=N\O)ccc21	-17.9	1.2	-22.9	0.9	1.2
O=C(CCCCCn1c(=O)[nH]c2ccsc2c1=O)NCc1cccs1	38.3	0.2	80.8*	0.8	0.6
SMILES	CYP2C19 inhib	CYP2C9 activ	CYP2C9 inhib	PLAP act	CYP2C19 activ
Cc1ccc(SCC(=O)N2CC(C)OC(C)C2)cc1 (stereo not given)	68.7*	0.7	29.6	1.1	0.3
COc1cc(C(c2nnnn2C(C)(C)C)N2CCN(C)CC2)cc(OC)c1OC (stereo not given)	1.6	1.1	-12.8	1.5	1
CCCOc1c(OC)cccc1C1CC(=O)Nc2cc3c(cc21)OCCO3 (stereo not given)	44.0	0.3	68.1*	1	0.6
CCCN1C(=O)SC(CC(=O)Nc2ccc(Br)cc2)C1=O (stereo not given)	69.9*	0.5	52.3*	1	0.3
Cc1ccc(C(=O)N2CCN(c3ccccc3)CC2)cc1C	68.7*	1.5	-47.4	1.2	0.3
C#CCOc1ccc2c(C)cc(=O)oc2c1	64.4*	1	2.2	1.1	0.4
Cc1ccc(S(=O)(=O)NCCc2ccc(S(N)(=O)=O)cc2)cc1	13.3	0.5	48.2	0.8	0.9
O=C(Nc1ccc(N2CCCCC2)cc1)c1cccnc1Cl	15.9	1	-1.6	1	0.8
Cn1c(=O)cc(SCC(=O)N2CCN(c3ccccc3)CC2)c2ccccc21	51.2*	1.4	-42.8	1.4	0.5
COc1ccccc1NC(=O)N(CCCN1CCOCC1)Cc1cc2cc3c(cc2[nH]c1=O)OCO3	16.2	0.9	8.0	1.5	0.8

Screening data deposited in PubChem BioAssay by Sanford-Burnham Center for Chemical Genomics.
